Consider four compounds from PubChem BioAssay (NCI).

Molecules are shown by their SMILES. About 83,000 compounds went through this panel and 20% of them were active in at least one assay; those are over-represented in the sample as a whole.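 Values shown are percent growth following 48 h exposure of cells in 96-well plates to a single concentration of compound; below 10 was considered active.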 Values without a mark were called inactive. Active and inactive are the calls of the source.

The subject of the assay is MDA-MB-468 breast. In words: NCI-60 one-dose screen, 48 h (100 = growth as untreated, 0 = no growth, -100 = all killed). The note with it: 10 µM unless noted.
Turning to `COc1cc(/C=C/C(=O)c2ccc(Nc3ncnc4ccccc34)cc2)cc(OC)c1`, the growth is 28.8%.

For the compound `CC(=O)NCC(=O)Nc1ccc(-c2nnc3ccccn23)nc1.CC(=O)NCC(=O)Nc1ccc(-c2nnc3ccccn23)nc1.[Pt+2]`, the growth is 116%. The value for `CCCCCCCCCCCCCCCCC(=O)O.CCCCCCCCCCCCCCCCCC(=O)O.CCCCCCCCCCCCCCCCCC(=O)O.CCCCCCCCCCCCCCCCCC(=O)O.CCCCCCCCCCCCCCCCCC(=O)O.CO[CH-]OC12COC1CC(O)C1(C)C(O)C(OC(C)O)C3=C(C)C(OC(=O)C(O)C([NH-])c4ccccc4)CC(O)(C(OC(=O)c4ccccc4)C21)C3(C)C.[Cu+].[Zn].[Zn].[Zn].[Zn].[Zn]` (centres undefined) was -13.3% (active); that for `c1cc(OCCN2CCCCC2)cc(-c2n[nH]c3ccc(-c4ncn[nH]4)cc23)c1` was 93%.
